The values below come from PubChem BioAssay AID434936 (National Center for Advancing Translational Sciences (NCATS), 2010).

Records with an inconclusive call do not appear. Activity calls are given as the source filed them. Calls come from the whole dose curve; as a rule, active = well fitted curve in either direction with a large enough effect; inconclusive = small, poorly fitted or top-dose-only effect; inactive = flat fitted curve, though single readings scatter.

The target of the assay is Neuropeptide S receptor (Homo sapiens) (UniProt Q6W5P4). Nature of the assay: Confirmation Concentration-Response Assay for Antagonists of the Neuropeptide S Receptor: Robust Characterization of cAMP Signal Transduction. As to conditions: CHO-NPSR cells, NPS-stimulated cAMP TR-FRET; series mostly up to 50.7 µM; activity, negative = inhibition: at the top concentration. An excerpt: NIH Chemical Genomics Center [NCGC] NIH Molecular Libraries Probe Production centers Network [MLPCN] MLPCN Grant: X01-DA026210-01 Assay Submitter (PI): Heilig, Markus Alexander NCGC Assay Overview: Neuropeptide S receptor (NPSR), previously known as GPR154, is a recently de-orphanized G protein coupled receptor. Its endogenous ligand is the 20 amino acids peptide Neuropeptide S (NPS). […] NPS and its receptor are found in various tissues. Specifically they are highly expressed in brain areas that have been implicated in modulation of arousal, stress and anxiety. Central administration of NPS in mice produces an unusual profile of activity by inducing wakefulness and arousal, while at the same time suppressing anxiety. Therefore, NPSR may represent a novel drug target for the treatment of sleep and anxiety disorders. To identify NPSR antagonists, we developed a cell-based cAMP assay. NPS can stimulate the production of cAMP in Chinese hamster ovary cells stably expressing NPS receptor. This change in intracellular cAMP level can be detected by a homogeneous LANCE cAMP assay based on the TR-FRET (time resolved fluorescence resonance energy transfer) between a europium-labeled cAMP tracer complex and a cAMP-specific antibody labeled with Alexa Fluor 647. The europium-labeled cAMP tracer complex is formed by the tight interaction between Biotin-cAMP (b-cAMP) and streptavidin labeled with Europium-W8044 chelate (Eu-SA). Light pulse at 320 nm excites the europium of the cAMP tracer and the energy emitted is transferred to the Alexa molecule bound to the cAMP antibody, generating a TR-FRET signal at 665 nm. Residual energy from the europium will produce a light at 620 nm. The native unlabeled cAMP from cell lysates competes with the europium-cAMP tracer for antibody binding and reversely reduces the emission signal of Alexa by interrupting FRET between the two labeled molecules. Both emission signals from the FRET donor (620 nm) and the acceptor (665 nm) can be detected by a plate reader in the TRF mode. Expression of result in fluorescence ratio (665 nm/620 nm) helps to normalize differences due to cell density and reagent dispensing. This assay was successfully optimized to a 1536-well plate format. Select compounds from the primary screen (AID 1461) were chosen for confirmation based on potency, efficacy, SAR, and activity across other assays in PubChem and at NCGC. Other compounds are analogs of active compounds from the primary screen. This particular assay uses a high density of sampling across concentration-response space to establish more confidence estimates of potency.
Sequence of Neuropeptide S receptor (Homo sapiens) (Q6W5P4 whole entry, looked up): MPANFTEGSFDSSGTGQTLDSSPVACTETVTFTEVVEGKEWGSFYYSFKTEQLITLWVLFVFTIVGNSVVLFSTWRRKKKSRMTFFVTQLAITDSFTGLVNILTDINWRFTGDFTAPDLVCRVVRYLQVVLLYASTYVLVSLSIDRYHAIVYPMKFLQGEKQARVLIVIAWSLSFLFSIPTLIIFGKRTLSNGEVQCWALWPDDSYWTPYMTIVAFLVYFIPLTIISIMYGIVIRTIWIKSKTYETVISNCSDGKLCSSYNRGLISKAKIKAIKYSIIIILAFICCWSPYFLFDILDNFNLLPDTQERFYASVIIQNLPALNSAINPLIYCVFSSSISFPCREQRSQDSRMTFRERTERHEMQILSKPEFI
NCGC Assay Protocol Summary: A Chinese hamster ovary (CHO) cell line stably expressing the NPS receptor (CHO-NPSR) was obtained from Dr. Heilig lab at NIAAA and maintained in F-12 Kaighn's media (Invitrogen, Carlsbad, CA, 21127) supplemented with 10 % FBS, 100 units/ml penicillin, 100 ug/ml streptomycin and 250 ug/ml geneticin at 37C, 5% CO2 in a humidified atmosphere. Before the assay, aliquots of cells were frozen and stored at -135C. The assay was performed in 1536-well format. Data are reported for both the ratio of the two emission wavelengths, and also for the component 'donor' channel, Em2=620. […] IC50 values were determined from concentration-response data modeled with the standard Hill equation. NPS 1536-well assay protocol: (1) Fresh or frozen CHO-NPSR cells were suspended in F-12 Kaighn's media supplemented with 10 % FBS, 100 units/ml penicillin and 100 ug/ml streptomycin. Cells were plated at 4 ul/well (1200 cells) to white, tissue culture treated 1536-well plates, and then cultured at 37C, 5 % CO2 for 16 to 30 hours. (2) Add 23 nl/well of compound in DMSO solution. The final titration for each compound was between 0.6 nM and 46 uM. […]
As for `O=C(c1ccccc1)N(C(=O)c1ccccc1)c1ncnc2c1C(c1ccccc1)c1c(ccc3ccccc13)O2` (stereo unspecified), the Potency is 1.54 µM (active).

Regarding `N=c1c2c(ccn1CCc1ccccc1)Oc1ccc3ccccc3c1C2c1ccccc1` (stereo unspecified), the Potency is 3.87 µM (active).

As to `COc1cccc(C2c3c(ncn(-c4ccccc4C(C)(C)C)c3=N)Oc3ccc4ccccc4c32)c1` (stereo unspecified), the Potency was 12.2 µM (active).

As for `CCOC(=O)CCC(=O)Nc1ncnc2c1C(c1ccccc1)c1c(ccc3ccccc13)O2` (stereo unspecified), the Potency was 3.45 µM (active).

Consider `COc1ccc(C2c3c(nc(CCc4ccccc4)[nH]c3=O)Oc3ccc4ccccc4c32)cc1OC` (stereo unspecified), for which the “activity, negative = inhibition” value was -4.2% (inactive).

In the case of `CCC(C)(CCN1CCOCC1)N(Cc1cc2ccccc2n(C)c1=O)C(=O)C1CCCCC1` (stereo unspecified), the Potency was 0.0546 µM (active).

On to `COc1cccc(C2c3c(ncn(-c4ccccc4SC)c3=N)Oc3ccc4ccccc4c32)c1` (stereo unspecified), for which the Potency was 4.87 µM (active).

On to `O=C(CCc1ccccc1)Nc1ncnc2c1C(c1ccccc1)c1c(ccc3ccccc13)O2` (stereo unspecified), for which the Potency is 4.34 µM (active).

`CC(C)(C)OC(=O)Nc1ncnc2c1C(c1ccccc1)c1c(ccc3ccccc13)O2` (stereo unspecified): the Potency is 10.9 µM (active).

In the case of `COc1cccc(C2c3c(ncn(Cc4cccs4)c3=N)Oc3ccc4ccccc4c32)c1` (stereo unspecified), the Potency is 12.2 µM (active).

On to `N#CC1=C(NC=NCc2ccccc2)Oc2ccc3ccccc3c2C1c1ccccc1` (stereo unspecified), for which the Potency was 1.37 µM (active).

`O=C(NCc1ccccc1)Nc1ncnc2c1C(c1ccccc1)c1c(ccc3ccccc13)O2` (stereo unspecified): the Potency was 30.7 µM (active).

Take `COc1cccc(C2c3c(ncn(-c4ccc(F)cc4)c3=N)Oc3ccc4ccccc4c32)c1` (stereo unspecified): the Potency was 12.2 µM (active).

For the compound `COc1cccc(C2c3c(ncn(-c4cccc(OC)c4)c3=N)Oc3ccc4ccccc4c32)c1` (stereo unspecified), the Potency is 6.88 µM (active).

`COc1cccc(C2c3c(ncn(-c4ccc(C(C)(C)C)cc4)c3=N)Oc3ccc4ccccc4c32)c1` (stereo unspecified): the Potency was 12.2 µM (active).

As to `N=c1c2c(ccn1Cc1ccccc1)Oc1ccc3ccccc3c1C2c1ccccc1` (stereo unspecified), the Potency was 2.18 µM (active).

With `COc1cccc(C2c3c(ncn(-c4cccc(Cl)c4)c3=N)Oc3ccc4ccccc4c32)c1` (stereo unspecified), the Potency was 8.67 µM (active).

As to `COc1cccc(C2c3c(ncn(-c4ccncc4)c3=N)Oc3ccc4ccccc4c32)c1` (stereo unspecified), the Potency is 13.7 µM (active).

As for `N=c1c2c(ccn1CCCc1ccccc1)Oc1ccc3ccccc3c1C2c1ccccc1` (stereo unspecified), the Potency was 2.74 µM (active).

For the compound `COc1cccc(C2c3c(ncn(-c4cccnc4)c3=N)Oc3ccc4ccccc4c32)c1` (stereo unspecified), the Potency was 8.67 µM (active).

Take `COc1cccc(C2c3c(ncn(-c4ccc5c(c4)OCO5)c3=N)Oc3ccc4ccccc4c32)c1` (stereo unspecified): the Potency is 4.34 µM (active).

Turning to `N=c1c2c(ncn1-c1ccccc1)Oc1ccc3ccccc3c1C2c1ccc2c(c1)OCCO2` (stereo unspecified), the Potency is 2.18 µM (active).

With `COc1ccc(-n2cnc3c(c2=N)C(c2cccc(OC)c2)c2c(ccc4ccccc24)O3)cc1` (stereo unspecified), the Potency was 6.88 µM (active).

Consider `COc1ccc(C2c3c(ncn(CCCc4ccccc4)c3=N)Oc3ccc4ccccc4c32)cc1OC` (stereo unspecified), for which the Potency was 27.4 µM (active).

In the case of `N=c1c2c(ncn1-c1ccccc1)Oc1ccc3ccccc3c1C2c1ccc2c(c1)OCO2` (stereo unspecified), the Potency is 3.07 µM (active).

Turning to `COc1cccc(C2c3c(ncn(-c4ccccc4-c4ccccc4)c3=N)Oc3ccc4ccccc4c32)c1` (stereo unspecified), the Potency was 15.4 µM (active).

Turning to `CCOC(=O)c1ccc(-n2cnc3c(c2=N)C(c2cccc(OC)c2)c2c(ccc4ccccc24)O3)cc1` (stereo unspecified), the Potency was 10.9 µM (active).

On to `COc1cccc(C2c3c(ncn(-c4ccccc4Br)c3=N)Oc3ccc4ccccc4c32)c1` (stereo unspecified), for which the Potency was 9.72 µM (active).

Regarding `COc1cccc(C2c3c(ncn(-c4ccc(Br)cc4)c3=N)Oc3ccc4ccccc4c32)c1` (stereo unspecified), the Potency was 12.2 µM (active).

As to `COc1cccc(C2c3c(ncn(-c4ccc(C)cc4)c3=N)Oc3ccc4ccccc4c32)c1` (stereo unspecified), the Potency is 8.67 µM (active).

Turning to `N=c1c2c(ncn1-c1ccccc1)Oc1ccc3ccccc3c1C2c1ccc2c(c1)CCO2` (stereo unspecified), the Potency is 2.18 µM (active).
